BAZ2B block – blocks human BAZ2B; AlphaScreen BAZ2B-H3K14Ac peptide displacement; hit rate 4.4% among 360,000; Potency, µM (titrated, usually from 114 µM), actives largely listed as inhibitors; AID 504333; Q9UIF8; also: nearly all actives have a fitted effect of over 60% in size
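AlphaScreen luminescence quantifies BAZ2B engagement of H3K14Ac peptide; the protein and biotinylated peptide are both at 50 nM final, buffer PBS pH 7.4 with 0.01% Tween-20, all steps at room temperature.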
JMJD2A Tudor – blocks the human JMJD2A Tudor domain. Potency, µM (doses to about 114 µM), hits mostly inhibitors. hit rate 4.4% among 390,000. AlphaScreen JMJD2A-Tudor / H3K4me3 peptide binding. O75164. AID 504339; also: nearly all actives have a fitted effect of over 50% in size
HP1b binding inh – blocks HP1-beta chromodomain binding to methylated histone tails; P83916; AlphaScreen HP1-beta / biotin-H3K9me3 peptide binding; Potency, µM (doses to about 114 µM), usual class: inhibitors; hit rate 0.56% among 390,000; also: nearly all actives have a fitted effect of over 70% in size
Target sequence (P83916 whole entry, looked up): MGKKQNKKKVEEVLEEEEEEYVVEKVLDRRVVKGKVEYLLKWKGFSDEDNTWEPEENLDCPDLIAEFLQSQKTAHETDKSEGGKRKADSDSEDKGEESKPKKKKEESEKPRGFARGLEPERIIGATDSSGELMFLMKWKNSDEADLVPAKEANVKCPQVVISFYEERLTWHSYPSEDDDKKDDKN
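AlphaScreen: HP1-beta (50 nM) preformed 30 min with biotin-H3(1-18)K9me3 peptide (50 nM) in PBS pH 7.4, 0.01% Tween-20. Compound added for 30 min at RT, then streptavidin donor/nickel chelate acceptor beads (10 ug/mL) for 30 min.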
Sfp PPTase inh – blocks B. subtilis Sfp PPTase activity; hit rate 3.5% among 310,000; Biochemical Sfp PPTase activity, qHTS; Potency, µM, usual class: inhibitors; Q9F4F7;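 also: the enzyme is Sfp with the accession as filed and its product quenches rhodamine fluorescence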
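Sfp 15 nM + cpd, 15 min RT; start w/ rhodamine-CoA 5 uM, BHQ-2-YbbR 12.5 uM (final); 50 mM Hepes pH 7.6, 10 mM MgCl2, 0.01% NP-40, 0.01% BSA; read 525/598 nm at 0 and 30 min.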
G9a inh – inhibitors of human histone lysine methyltransferase G9a | G9a H3K9 monomethylation, AlphaScreen, 2 h | Potency, µM (titrated, usually from 102 µM), actives largely listed as inhibitors | AID 504332 | hit rate 8.8% among 350,000; also: nearly all actives have a fitted effect of over 75% in size
Target sequence (Q96KQ7 913-1193 limits assumed): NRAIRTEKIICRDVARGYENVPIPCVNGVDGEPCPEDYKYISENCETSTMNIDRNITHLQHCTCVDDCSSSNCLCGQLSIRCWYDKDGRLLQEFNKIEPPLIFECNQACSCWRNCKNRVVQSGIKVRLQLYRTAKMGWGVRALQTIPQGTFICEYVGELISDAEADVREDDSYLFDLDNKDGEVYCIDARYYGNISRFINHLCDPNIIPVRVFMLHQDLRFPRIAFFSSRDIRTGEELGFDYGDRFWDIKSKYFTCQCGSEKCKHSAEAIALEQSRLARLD
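G9a (20 nM) preincubated 15 min RT with compounds, then 500 nM biotinylated H3K9 peptide and 20 uM SAM added; 2 h RT reaction. Monomethyl-H3K9 product detected by AlphaScreen with anti-H3K9me1 antibody, streptavidin donor and anti-rabbit IgG acceptor beads.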
Large screens that a line does not name were inactive. In the library only some 12% were active in any assay of this set; here they are far more common. Calls follow the shape of the dose curve; as a rule, active = well fitted curve in the direction sought with a large enough effect; inconclusive = small, poorly fitted or top-dose-only effect, or another doubt; inactive = no such curve, though single readings can be large; an effect the other way counts as inactive or inconclusive.

COC(=O)c1ccc(NC(=O)CSc2ccccc2)cc1	JMJD2A Tudor 31.6µM, HP1b binding inh inconclusive
Cc1ccc(C2=NOC3(CC(=O)N(c4ccccc4)C3=O)C2)cc1 (centres undefined)	none
Cc1cccc(OCC(=O)N(Cc2ccc(N(C)C)cc2)Cc2ccco2)c1C	BAZ2B block 10µM, JMJD2A Tudor 22µM, HP1b binding inh inconclusive, G9a inh 14µM (no result: Sfp PPTase inh)
CC(C)NCCOc1cccc(Br)c1	BAZ2B block inconclusive, G9a inh 50µM
COc1ccccc1NS(=O)(=O)c1ccc(NN=C2CCCC2)c([N+](=O)[O-])c1	BAZ2B block inconclusive, JMJD2A Tudor 20µM, HP1b binding inh inconclusive, G9a inh 25µM
CCOC(=O)C(C)N1N=C(/C=C/c2ccc(C)cc2)CCC1=O (centres undefined)	none
CCOc1ccccc1C(=O)N(Cc1ccc(N(C)C)cc1)CC1CCCO1 (centres undefined)	BAZ2B block inconclusive, JMJD2A Tudor inconclusive, G9a inh inconclusive (no result: Sfp PPTase inh)
COc1ccc(N2CCN(C(=O)c3cccnc3SCc3cccc(Br)c3)CC2)cc1	BAZ2B block inconclusive, JMJD2A Tudor 22.4µM, HP1b binding inh inconclusive, G9a inh 12.6µM
Cc1ccc(-n2c(C)cc(/C=C3\NC(=O)NC3=O)c2C)c(C)c1	BAZ2B block 40µM, JMJD2A Tudor 35µM, HP1b binding inh inconclusive, G9a inh inconclusive
COc1ccc(OC)c(NC(=O)CN(C)CC(=O)Nc2ccccc2Br)c1	BAZ2B block 45µM, JMJD2A Tudor 8.9µM, Sfp PPTase inh inconclusive, G9a inh 7.9µM
CC(=O)/C(=N\Nc1ccccc1)Sc1nnc(-c2ccccc2)n1-c1ccccc1	JMJD2A Tudor 32µM, G9a inh 10µM
CC1CCC/C(=C\Nc2ccccc2C(=O)O)C1=O (centres undefined)	BAZ2B block inconclusive, G9a inh 45µM
Cc1ccc(-c2cc(C(=O)N3CCN(c4ncccn4)CC3)c3ccccc3n2)cc1	G9a inh 45µM
COc1ccc(N2CSC3=C(C#N)C(c4cc(OC)ccc4OC)CC(=O)N3C2)c(OC)c1 (centres undefined)	BAZ2B block 44.7µM, JMJD2A Tudor 22.4µM, HP1b binding inh 15.8µM, Sfp PPTase inh 3.16µM, G9a inh 2.24µM
COc1cccc(C2=CC(=O)CCC2)c1OC	none (no result: BAZ2B block, Sfp PPTase inh, G9a inh)
COc1ccccc1N1CCN(C(=O)CSc2ncccc2-c2nc3ccccc3[nH]2)CC1	G9a inh 44.7µM
Cc1cccn2c(=O)c3cc(C(=O)NC(C)C)n(C)c3nc12	none (no result: Sfp PPTase inh)
CNC(=O)COC(=O)c1cc(-c2ccco2)nc2ccccc12	BAZ2B block 50µM, JMJD2A Tudor 20µM, HP1b binding inh 45µM, Sfp PPTase inh 28µM, G9a inh 10µM
CCCCN1C(=O)CC(Sc2ccccc2C(=O)O)C1=O (centres undefined)	none
O=C(O)c1ccc2c(c1)S(=O)(=O)c1ccccc1C2=O	G9a inh 45µM
CC(C)CN1C(=O)CC(Sc2ccccc2C(=O)O)C1=O (centres undefined)	G9a inh 1.12µM
CCN(CC)C(=O)C1CCN(Cc2ccc(OCc3ccccc3)c(OC)c2)CC1	BAZ2B block 56.2µM, JMJD2A Tudor 11.2µM, HP1b binding inh inconclusive, G9a inh 50.1µM
O=c1c2c(-c3cccs3)csc2ncn1-c1ccccc1	none
CCCCCC1=C2CNC(CC(C)C)(C(=O)OC)C=C2C(C)C1=O (centres undefined)	none (no result: BAZ2B block, JMJD2A Tudor, HP1b binding inh, G9a inh)
O=[N+]([O-])c1ccc2c(c1)CCN2	none (no result: BAZ2B block, Sfp PPTase inh, G9a inh)
COc1ccc(C(=O)N2CCN=C2c2ccccc2)cc1OC	none
Cn1c(=O)n(Cc2ccco2)c(=N)c2c3c(sc21)CCC3	BAZ2B block inconclusive, JMJD2A Tudor inconclusive
CCCC/C(C)=N/NC(=O)CN(c1ccc(Br)cc1)S(=O)(=O)c1ccccc1	none
Cc1nnc2n(-c3ccccc3)c(=O)c3c4c(sc3n12)CC(C)CC4 (centres undefined)	none
O=C1CCCC2=C1C(c1ccccc1)NC(=S)N2 (centres undefined)	Sfp PPTase inh inconclusive
O=C(CSc1nc(-c2ccccc2)cc(=O)[nH]1)Nc1ccccc1	none
O=[N+]([O-])c1ccccc1/C=C/C=N/n1c(-c2ccccc2)n[nH]c1=S	BAZ2B block inconclusive, JMJD2A Tudor 56.2µM, HP1b binding inh inconclusive, G9a inh 3.16µM
CC(=O)N1CCc2c(sc(NC(=O)c3ccc([N+](=O)[O-])o3)c2C#N)C1	BAZ2B block 56µM, JMJD2A Tudor inconclusive, HP1b binding inh inconclusive, Sfp PPTase inh 10µM, G9a inh 2.8µM
COCc1nnc(NC(=O)C2CC(=O)N(C3CCCCC3)C2)s1 (centres undefined)	none (no result: G9a inh)
COc1ccc(C2=NOC3(CC(=O)N(c4ccc5ccccc5c4)C3=O)C2)c(OC)c1 (centres undefined)	BAZ2B block inconclusive, JMJD2A Tudor 50.1µM, G9a inh inconclusive
O=c1[nH]nc(Sc2ncnc3sccc23)n1CCc1ccccc1	G9a inh 40µM
COc1ccccc1NC(=O)c1cc(-c2ccc(C)o2)nc2ccccc12	G9a inh 40µM
N=C(N)SCc1ccc(O)c([N+](=O)[O-])c1	Sfp PPTase inh 79µM, G9a inh 32µM
O=C(O)/C(=C\c1cccs1)c1ccccc1	none
COc1ccc(CN2CCCC(C(=O)N3CCCCC3)C2)c(OC)c1 (centres undefined)	JMJD2A Tudor inconclusive (no result: G9a inh)
Cc1c(Cl)cccc1NC(=O)Cn1c(CCC(=O)O)ccc1-c1ccc(Cl)cc1	BAZ2B block 56µM, JMJD2A Tudor 35µM, HP1b binding inh inconclusive, G9a inh inconclusive
CCNC(=O)c1nc[nH]c1C(=O)NCC	JMJD2A Tudor 39.8µM
O=S(=O)(NCCc1cn2ccccc2n1)c1ccc2c(c1)CCCC2	G9a inh 50µM
O=C(CCc1ccccc1)NN1C(=O)C2C3C=CC(O3)C2C1=O (centres undefined)	Sfp PPTase inh 10µM, G9a inh 10µM
CN1C[C@@H]2C[C@@H](C3=Cc4cc(Cl)ccc4OC3)N3CCC[C@@]23C1=O	none (no result: G9a inh)
CCOC(=O)C1CCN(Cc2ccc(OC)c(OCc3ccccc3)c2)CC1	BAZ2B block 56.2µM, G9a inh 28.2µM
CCn1c(SCC(=O)Nc2ccc3c(c2)c2ccccc2n3CC)nnc1-c1ccco1	JMJD2A Tudor 28.2µM, HP1b binding inh 15.8µM
COc1cc2c(cc1OC)C(COc1cccc(C(F)(F)F)c1)N(C(=O)c1ccc(S(=O)(=O)N3CCCC3)cc1)CC2 (centres undefined)	none (no result: Sfp PPTase inh)
Cc1ccc(C(=O)N/N=C\c2ccc(-c3ccc(Cl)c(Cl)c3)o2)cn1	JMJD2A Tudor inconclusive
COc1ccc(C(=O)/C=C/c2cn(CC(O)CN3CCc4ccccc43)c3ccccc23)cc1OC (centres undefined)	BAZ2B block 10µM, JMJD2A Tudor 20µM, G9a inh inconclusive (no result: Sfp PPTase inh)

Screens as filed in PubChem BioAssay.
